# Screening data from PubChem BioAssay.
# Tau fibril FP = blocks human tau fibril formation measured by polarization | P10636 | K18 P301L tau heparin fibrillization, Alexa594 FP, 6 h | Potency, µM (highest dose often 57.7 µM), inactives show at the top dose activity, negative = inhibition, hits mostly inhibitors | 280,000 compounds, 0.39% hits | AID 1468; also: nearly all actives have a fitted effect of over 55% in size
# Target sequence (P10636 561-689 P618L limits assumed): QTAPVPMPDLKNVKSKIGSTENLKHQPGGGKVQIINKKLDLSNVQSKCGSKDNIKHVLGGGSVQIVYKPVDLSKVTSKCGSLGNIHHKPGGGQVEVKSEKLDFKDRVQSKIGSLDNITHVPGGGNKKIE
#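 Human K18 P301L fragment (15 uM unlabeled plus 0.24 uM Alexa 594-labeled) in 100 mM sodium acetate pH 7 with compound, aggregation induced by 20 uM heparin for 6 hr at 37 C. ThT (30 uM) added for 1 hr, then Alexa 594 FP read.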
# Tau fluor counter = counter-screen for tau fibril formation inhibitors; AID 1463; 280,000 compounds, 0.93% hits; tau K18 P301L Alexa594 fluorescence, heparin fibrillization; Potency, µM (highest dose often 57.7 µM), for inactives: top-dose activity change, negative = decrease; also: nearly all actives have a fitted effect of over 55% in size
#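 Human K18 P301L tau (15 uM unlabeled plus 0.24 uM Alexa 594-labeled, final) in 100 mM sodium acetate pH 7 was mixed with compound and 20 uM heparin and incubated 6 hr at 37 C.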
# Gal4-VP16 FLuc = inhibits Gal4-VP16 luciferase reporter, ROR gamma counter-screen | Drosophila S2 Gal4-VP16 UAS-luciferase, luminescence, 20 h | AID 2546 | Potency, µM (series often up to 53.6 µM), for inactives: at the highest dose activity, negative = inhibition, most hits filed as inhibitors | 310,000 compounds, 3.5% hits;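 also: Gal4-VP16 expression switched on by copper sulfate through the metallothionein promoter; nearly all actives have a fitted effect of over 50% in size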
# Tau ThT inhib = tau fibrillization inhibition (ThT binding). P10636. recombinant tau K18 P301L (four-repeat tau fragment), heparin-induced fibrillization, ThT fluorescence. Potency, µM (titrated, usually from 57.4 µM), for inactives: at the top dose activity, negative = inhibition, most hits filed as inhibitors. 270,000 compounds, 2.1% hits. AID 1460; also: nearly all actives have a fitted effect of over 55% in size
#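 Tau K18 P301L fragment (15 uM unlabeled plus 0.24 uM Alexa 594-labeled) in 100 mM sodium acetate pH 7 with compound, fibrillization induced by 20 uM heparin for 6 hr at 37 C. Thioflavin T (30 uM) added, fluorescence read after 1 hr (ex 450, em 510 nm).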
# RORg inh = ROR gamma (mouse) transcription inhibition | P51450 | Potency, µM (titrated, usually from 53.6 µM), for inactives: at the top dose activity change, negative = inhibition, hits mostly inhibitors | 310,000 compounds, 5.4% hits | Drosophila S2 Gal4-RORgamma UAS-luciferase reporter, 20 h; also: nearly all actives have a fitted effect of over 60% in size
# Target sequence (P51450 whole entry, looked up, the tested form may be a part): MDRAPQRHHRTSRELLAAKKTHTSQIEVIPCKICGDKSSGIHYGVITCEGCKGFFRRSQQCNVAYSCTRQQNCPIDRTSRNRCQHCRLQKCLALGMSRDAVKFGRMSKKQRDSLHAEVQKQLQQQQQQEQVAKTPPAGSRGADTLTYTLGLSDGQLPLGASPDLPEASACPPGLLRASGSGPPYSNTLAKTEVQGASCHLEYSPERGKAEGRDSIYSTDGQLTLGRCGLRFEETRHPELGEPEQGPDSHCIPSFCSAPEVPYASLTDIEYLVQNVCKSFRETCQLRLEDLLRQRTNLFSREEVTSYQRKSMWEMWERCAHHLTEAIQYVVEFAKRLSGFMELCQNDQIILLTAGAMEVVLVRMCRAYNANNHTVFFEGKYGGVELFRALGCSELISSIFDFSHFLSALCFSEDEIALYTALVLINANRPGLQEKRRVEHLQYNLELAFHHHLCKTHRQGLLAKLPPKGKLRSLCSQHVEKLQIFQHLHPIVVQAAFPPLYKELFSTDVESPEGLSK
#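 Stable Schneider cell line, Gal4 DNA-binding domain fused to ROR gamma, UAS-luciferase. Cmpd 1 hr RT → CuSO4 700 uM final → 20 hr RT → luciferase reagent 10 min → luminescence.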
# An asterisk follows results filed as active; ? = inconclusive; · = not tested or not shown; [ ] = another dose, or the depositor's remark. Hits are enriched below; roughly 7.3% of the tested compounds scored in any of these assays. Calls follow the shape of the dose curve; as a rule, active = well fitted curve in the direction sought with a large enough effect; inconclusive = small, poorly fitted or top-dose-only effect, or another doubt; inactive = no such curve, though single readings can be large; an effect the other way counts as inactive or inconclusive. % is scaled to controls: 0 for no effect and ±100 for the full control effect; potency is read from the fitted curve at half-maximal effect.
SMILES,Tau fibril FP,Tau fluor counter,Gal4-VP16 FLuc,Tau ThT inhib,RORg inh
CCOc1ccc(S(=O)(=O)N(C)CC(=O)NCc2ccco2)cc1,·,·,10%,·,-17%
CCC(=O)NC(=S)Nc1ccc(NC(=O)c2ccco2)c(OC)c1,6%,-1%,?,-7%,13µM*
Cc1ccc2[nH]c(C(=O)O)c(-c3ccccc3)c2c1,8%,-3%,12%,-17%,14%
CC(=O)CC1OC(=O)C(Br)=C1NCc1ccccc1 (configuration not stated),?,-19%,20µM*,8.9µM*,?
COc1ccccc1NCc1nnc2n1CCCCC2,-7%,-8%,·,-9%,·
Oc1ccccc1CNc1cnc2ccccc2c1,-1%,-29%,?,-11%,?
COc1ccc(Cl)cc1S(=O)(=O)NCc1ccc2c(c1)CCN2C(=O)c1cccc(C)c1,10%,-6%,·,3%,·
Cc1nc(SC(C(=O)c2ccccc2)c2ccccc2)nc2ccccc12 (configuration not stated),-9%,-27%,3%,-8%,-6%
O=c1c(-c2ccccc2)nc2cnc(Oc3ccccc3)nc2n1Cc1cccs1,·,·,3%,·,4%
Cc1onc(-c2ccccc2)c1C(=O)NNC(=S)NC(=O)c1ccc(Cl)cc1Cl,4%,-9%,11µM*,-10%,4.5µM*
Cc1ccc(Cn2c(CNC(=O)c3cccc(C)c3)nc3ccccc32)cc1,-2%,-2%,·,-2%,·
COc1ccc(CCNc2nc(SCc3cccc(F)c3)nc3ccccc23)cc1OC,-5%,-13%,·,-1%,·
COc1cc(C=C2C(=O)c3ccccc3C2=O)cc(OC)c1OC,-4%,-28%,9%,14µM*,9%
O=C(Nc1cccs1)Nc1cc(C(F)(F)F)ccc1Cl,-3%,6.3µM*[quencher],·,-14%,·
O=C(Nc1ccccc1Br)c1cc(S(=O)(=O)NC2CCCCC2)ccc1F,1%,-23%,·,-7%,·
Cc1ccc(S(=O)(=O)Nc2cccc3cccnc23)c([N+](=O)[O-])c1,·,·,0.89µM*,·,0.79µM*
Fc1ccc(-n2c(-c3ccc4ccccc4n3)n[nH]c2=S)cc1,-6%[2.34 µM],2%[2.34 µM],1%,-1%,13%
O=C(CCl)N(C1CCCC1)C1CCS(=O)(=O)C1 (configuration not stated),·,·,16µM*,·,?
CC(NC(=O)CCC(=O)NCc1ccc(F)cc1)c1ccccc1 (configuration not stated),·,·,-18%,·,-23%
N/C(=N\c1nc2ccccc2o1)NC(=O)c1ccccc1Br,-5%,-20%,-32%,-12%,0.89µM*
CCOC(=O)c1cccc(NC(=O)CCn2nc(C)c3c(C)n(-c4ccccc4)nc3c2=O)c1,0%,10%,·,12%,·
CC(C)[C@H](NC(=O)c1ccccc1)C(=O)NCCc1ccccc1,·,·,2%,·,-2%
COC(=O)c1cc(-c2ccccc2)sc1N,16%,?,16%,?,30%
O=C(Cc1ccccc1)N/N=C/c1cccs1,-8%,-8%,5%,-10%,-11%
COc1ccc(CCNc2nc(=S)[nH]c3cc(OC)c(OC)cc23)cc1OC,7%,-22%,?,?,10µM*
SMILES,Tau fibril FP,Tau fluor counter,Gal4-VP16 FLuc,Tau ThT inhib,RORg inh
COc1cc(CNc2ccc(N3CCCC3)cc2)ccc1OCc1ccccc1,?,?,5%,5µM*,-22%
COc1ccc2c(c1)sc1ncc(C(=O)NCc3cccc(C)c3)c(=O)n12,-2%,-22%,·,-12%,·
C[C@@H](C(=O)NCc1ccc(S(C)(=O)=O)cc1)[C@H]1C[C@]1(C)[C@H](NC(=O)OCc1ccccc1)c1ccccc1,3%,-17%,-8%,?,8.9µM*
O=c1[nH][nH]c(=S)n1C1CCCCC1,?,-26%,?,32µM*,11µM*
COCC1CCCCN1C(=O)c1ccc(OC)c(OC2CCN(C(C)C)CC2)c1 (configuration not stated),·,·,-6%,·,21%
O=C(Nc1nnc(-c2ccc3c(c2)CCCC3)o1)C1COc2ccccc2O1 (configuration not stated),-10%,-25%,7.9µM*,?,3.5µM*
O=C(CSc1nnc(-c2ccccc2)c(-c2ccccc2)n1)N1CCc2ccccc21,5%,-20%,5%,-16%,3.2µM*
CCOC(=O)c1c(C)[nH]c(=S)c(C#N)c1-c1ccc(OC)cc1,-6%,-16%,?,?,13µM*
Cc1ccc(NC(=S)Nn2cnnc2)c(C)c1,·,·,1%,·,-14%
OCCCNc1nc(-c2ccccc2)c2cc(Br)ccc2n1,·,·,8%,·,8%
c1ccc(-c2ccc(-c3cnc4n3CCCCC4)cc2)cc1,-7%,-6%,11µM*,?,6.3µM*
CCOc1cc(C(c2c(C)[nH][nH]c2=O)c2c(C)[nH][nH]c2=O)cc([N+](=O)[O-])c1O,·,·,-7%,·,?
CC1CCN(S(=O)(=O)c2ccc(C(=O)Nc3nc4ccc(F)cc4s3)cc2)CC1,-12%,-2%,·,12%,·
CCCCc1ccc(C(=O)Nc2ccc3nc(N4CCN(CC)CC4)cc(C)c3c2)cc1,-11%,?,·,?,·
Cc1scc(C(=O)N/N=C/c2ccc(Cl)s2)c1C,-6%,-10%,13µM*,-15%,14µM*
COc1ccccc1NC(=S)N(Cc1ccc(C)cc1)Cc1cccnc1,2%,-2%,4%[10 µM],2%,7.9µM*
S=c1[nH]nc(-c2cccs2)n1/N=C/c1c(Cl)cccc1Cl,2%,-16%,-26%,-16%,11µM*
NNC(=S)Nc1c(F)cc(F)cc1Br,8%,-22%,?,?,4µM*
FC(F)(F)c1cccc(-c2noc(-c3cc(-c4ccccc4)c(C(F)(F)F)s3)n2)c1,-14%,-7%,1%,-6%,11%
O=C(Nc1cccnc1)OCc1ccccc1,·,·,15%,·,?
Cc1cc2cc(CNC(=S)NC3CCCCC3)ccc2[nH]1,15%,?,?,-5%,14µM*
Cc1cccc(NC(=O)c2c(C)cc(C)nc2SCC(=O)Nc2c(C)cc(C)cc2C)c1,-6%,-1%,·,3%,·
N=C1C(c2nc3ccccc3[nH]2)=C(O)CN1c1ccccc1,-5%,-19%,?,?,14µM*
NCCCCCc1nnc(SCc2ccc(Cl)cc2Cl)o1,-1%,-9%,5.6µM*,-8%,8.9µM*
CCOC(=O)c1ccc(NC(=O)c2nc[nH]c2C(=O)N2CCN(c3ccccc3)CC2)cc1,-2%,14%,?,12%,?
O=S(=O)(c1ccc(F)cc1)N1CCC(n2c(C(F)(F)F)nc3cccnc32)CC1,-3%,-5%,·,3%,·
